# HT1080NT lethal – qHTS for induction of synthetic lethality in tumor cells producing 2HG: qHTS for the HT-1080-NT fibrosarcoma cell line; 360,000 tested, 1.6% active; AID 686970, 2013; HT-1080-NT fibrosarcoma viability, CellTiter-Glo ATP luminescence, 48 h; Potency, µM (doses to about 46.1 µM), without a hit: top-dose activity, negative = less viability, usual class: cytotoxic;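 also: NT is the 2HG producing partner of a matched IDH1 knockdown line; potency is read from the fitted curve at half-maximal effect; 0% = DMSO-treated cells and -100% = media-only wells without cells; nearly all actives have a fitted effect of over 55% in size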
#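 750 cells/well, RPMI + 5% FBS; 2 h settle, compound pin-transfer, 48 h at 37 degrees C. CellTiter-Glo 10 min RT, luminescence. Normalized to DMSO and media-only wells.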
# 12-LOX inh – Primary qHTS assay for inhibitors of human arachidonate 12S-lipoxygenase (ALOX12): Round 2 | Polyunsaturated fatty acid lipoxygenase ALOX12 (Homo sapiens), P18054 | purified 12hLO, xylenol orange hydroperoxide absorbance | Potency, µM (doses to about 108 µM), for the others: at the top dose activity change, negative = inhibition, most hits filed as inhibitors | 580,000 tested, 1.1% active; also: potency is read from the fitted curve at half-maximal effect
# Target sequence (P18054 whole entry, looked up): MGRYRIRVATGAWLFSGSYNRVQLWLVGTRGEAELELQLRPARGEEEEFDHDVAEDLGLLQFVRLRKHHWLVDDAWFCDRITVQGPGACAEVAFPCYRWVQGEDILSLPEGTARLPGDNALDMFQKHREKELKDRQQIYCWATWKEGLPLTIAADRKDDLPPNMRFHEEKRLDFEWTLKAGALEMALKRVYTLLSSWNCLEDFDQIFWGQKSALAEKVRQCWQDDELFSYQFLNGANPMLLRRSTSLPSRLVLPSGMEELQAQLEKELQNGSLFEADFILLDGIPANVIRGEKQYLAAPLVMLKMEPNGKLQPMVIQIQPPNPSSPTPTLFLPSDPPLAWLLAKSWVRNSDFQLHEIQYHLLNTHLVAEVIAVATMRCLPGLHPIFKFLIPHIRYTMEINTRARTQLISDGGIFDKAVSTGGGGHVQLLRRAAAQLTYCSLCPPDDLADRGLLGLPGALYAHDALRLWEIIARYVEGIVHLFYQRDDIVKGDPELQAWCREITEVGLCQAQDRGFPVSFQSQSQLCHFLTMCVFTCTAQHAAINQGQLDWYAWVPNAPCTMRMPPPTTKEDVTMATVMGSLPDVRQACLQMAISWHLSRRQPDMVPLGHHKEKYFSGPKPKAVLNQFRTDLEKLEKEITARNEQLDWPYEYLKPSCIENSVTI
#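 Hydroperoxide product was detected by ferrous iron/xylenol orange as the 573 to 405 nm absorbance ratio. Arachidonic acid at 40 uM (final) was turned over for 30 min at room temperature by 150 nM human 12hLO, pH 7.0 Hepes buffer, after 15 min compound preincubation.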
# IL1B secr inh – qHTS for Inhibitors of Inflammasome Signaling: IL-1-beta AlphaLISA Primary Screen | activity change, % at 57.5 µM | 360,000 tested, 4.7% active | AID 743279, 2014 | THP-1 LPS/ATP IL-1B secretion, AlphaLISA, 16 h; hits give low values; in the data active = activity change below about -50%; inconclusive = mostly about -30% to -49%
#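 THP-1 cells pretreated 1 hr with compounds (up to 57.5 uM final), then stimulated with LPS (250 ng/mL final) plus ATP (1.25 mM final); secreted IL-1B measured by AlphaLISA after 16 hr, decreased signal indicating inhibition.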
# DT40 TDP1 no CPT – qHTS for Inhibitors of human tyrosyl-DNA phosphodiesterase 1 (TDP1): qHTS in cells in absence of CPT. DT40 Tdp1-/- hTDP1 cells, no CPT, ATP luminescence, 48 h. Potency, µM (doses to about 46.2 µM), for inactives: at the top dose activity change, negative = growth inhibition, usual class: inhibitors. 420,000 tested, 15% active. AID 686978, 2013; also: potency is read from the fitted curve at half-maximal effect; nearly all actives have a fitted effect of over 55% in size
#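 Readout: luminescence from CellTiter-Glo after 30 min in the dark at RT. Cells: DT40 Tdp1-/- with stable hTDP1, 400/well. Exposure: compounds alone, ≥48 hr, 37 °C.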
# HT1080 IDH1KD tx – qHTS for induction of synthetic lethality in tumor cells producing 2HG: qHTS for the HT-1080-IDH1KD cell line | HT-1080 IDH1 knockdown viability, ATP luminescence, 48 h | Potency, µM (top dose mostly 46.1 µM), inactives show at the top dose activity, negative = toxicity, actives largely listed as cytotoxic | 360,000 tested, 2% active | AID 686971, 2013;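 also: potency is read from the fitted curve at half-maximal effect; 0% = DMSO wells and -100% = cell-free medium wells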
#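 CellTiter-Glo luminescence after 48 h compound exposure at 37 degrees C of IDH1-knockdown HT-1080 cells in 5% FBS RPMI. %Activity scaled between DMSO wells and cell-free media wells, with curves fitted and assigned curve classes.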
# TDP1 cell CPT – qHTS for Inhibitors of human tyrosyl-DNA phosphodiesterase 1 (TDP1): qHTS in cells in presence of CPT | chicken DT40 Tdp1-/-;hTDP1 cells + 20 nM CPT, ATP luminescence, 48 h | Potency, µM (titrated, usually from 46.2 µM), inactives show at the top dose activity change, negative = growth inhibition, hits mostly inhibitors | 420,000 tested, 12% active | AID 686979, 2013; also: potency is read from the fitted curve at half-maximal effect; nearly all actives have a fitted effect of over 55% in size
#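 Cell growth measured by CellTiter-Glo luminescence after a minimum 48 h, 37 C compound exposure with 20 nM CPT in Tdp1-knockout DT40 cells stably expressing hTDP1, seeded 400/well; qHTS titration format.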
# Starred values were filed as active, the others as inactive; ? = inconclusive; . = not tested or not shown; ! = not confirmed by another sample. The full list was thinned out, with hits kept by preference. Unless noted, calls follow the shape of the dose curve; as a rule, active = well fitted curve in the direction sought with a large enough effect; inconclusive = small, poorly fitted or top-dose-only effect, or another doubt; inactive = no such curve, though single readings can be large; an effect the other way counts as inactive or inconclusive. Unless noted, % is scaled to controls: 0 for no effect and ±100 for the full control effect.
SMILES,HT1080NT lethal,12-LOX inh,IL1B secr inh,DT40 TDP1 no CPT,HT1080 IDH1KD tx,TDP1 cell CPT
O=C(Nc1nn(Cc2ccc(Cl)c(Cl)c2)cc1Br)c1nc2ncccn2n1,.,-11%,.,.,.,.
O=C(Cn1c(=O)c2cc(Cl)ccc2n2nncc12)Nc1ccccc1,.,0%,.,-15%,.,-27%
COc1ccc(Cn2c(SCc3ccc(C)cc3)nc3cc(OC)c(OC)cc3c2=N)cc1Cl,21µM*,-19%,-121*,2.3µM*,23µM*,4.1µM*
CC(C)CCn1c(COc2ccccc2)n[nH]c1=S,17%,16µM*!,18,12%,3%,6%
O=C(CCl)c1ccc2[nH]c(=O)oc2c1,1%,?,?,3.3µM*,-2%,2.6µM*
COCCn1c(SCC(=O)N2CCc3ccccc3C2)nc2ccccc2c1=O,-2%,-6%,-2,?,8%,21µM*
O=[N+]([O-])c1ccc(/C=C2\C=C(C(O)c3ccc([N+](=O)[O-])cc3)c3ccccc32)cc1 (configuration not stated),.,.,.,4.5µM*,.,6.3µM*
Cc1ccc(C2=NN=C(NC(=O)CSc3nnc4c5ccccc5n(C)c4n3)SC2)cc1,?,.,0,9.2µM*,29µM*,10µM*
CC(=O)Nc1cncc(-c2ccccc2F)n1,26%,8%,7,-17%,22%,-14%
CCn1c(=O)c2cc(C(=O)NCCc3cc(OC)ccc3OC)sc2c2ccccc21,.,-9%,.,8.2µM*,.,-3%
CCSc1oc(-c2cccs2)nc1S(=O)(=O)c1ccccc1,-2%,?,0,?,1%,?
CCN(c1ccccc1)S(=O)(=O)c1cccc(C(=O)NCC(c2ccc(F)cc2)N2CCOCC2)c1 (configuration not stated),-10%,0%,-25,10µM*,-7%,23µM*
O=C(C1CC1)N1CCC(c2noc(-c3ccccn3)n2)C1 (configuration not stated),.,12%,.,.,.,.
N#Cc1ccc(C(C(=O)NCc2ccccc2)n2c(=O)c(-c3cc4ccccc4[nH]3)nc3ccccc32)cc1 (configuration not stated),-29%,-3%,9,9.2µM*,-19%,12µM*
COc1ccc(C2Nc3ccccc3C(=O)N2Cc2ccco2)cc1COc1ccc([N+](=O)[O-])cc1 (configuration not stated),7%,?,?,23µM*,8%,?
CN(C)CC(NCc1cccc(C#N)c1)c1ccccc1 (configuration not stated),.,5%,.,.,.,.
COc1ccccc1NC(=O)CN(c1ccccc1C)S(C)(=O)=O,0%,0%,10,-4%,-1%,3%
CCc1c(C)sc2c1CCN(C(=O)Nc1ccc(F)c(Cl)c1)C2c1ccc(F)cc1 (configuration not stated),.,-14%,.,16µM*,.,?
Cc1ccc(C)c(NC(=O)CN(C)S(=O)(=O)c2cccc3nsnc23)c1,.,-23%,.,?,.,-29%
COc1ccc(NC(=O)Cn2c(=O)n(-c3ccc(F)cc3)c(=O)c3c2cc(C)n3C)cc1,.,-8%,.,.,.,.
COc1ccc(Cn2c(SCc3cc(C)ccc3C)nc3cc(OC)c(OC)cc3c2=N)cc1,?,?,-96*,7.3µM*,?,8.2µM*
COc1cc(OC)c(OC)cc1CN1CCc2ccccc2C1,4%,?,3,-9%,0%,-16%
COC[C@@H]1CCCN1c1ccc2c(c1)O[C@@H](COCc1ccccc1)CN([C@@H](C)c1ccccc1)S2(=O)=O,-2%,15%,41,12µM*,-1%,9.2µM*
NNc1ccc(Cc2ccc(NN)cc2)cc1,.,20µM*,.,.,.,.
CCOC(=O)CN(Cc1ccccc1)C(C(=O)NC1CCCCC1)c1ccccc1 (configuration not stated),.,-29%,.,15µM*,.,21µM*
SMILES,HT1080NT lethal,12-LOX inh,IL1B secr inh,DT40 TDP1 no CPT,HT1080 IDH1KD tx,TDP1 cell CPT
CCOc1ccc(NC(=O)[C@H](Cc2ccccc2)NC(=O)C2CCNCC2)cc1,1%,-7%,-19,-4%,-3%,-2%
CCOC(=O)C1CCCN(S(=O)(=O)c2cc(OCC(N)=O)c(C)cc2Cl)C1 (configuration not stated),0%,?,-92*,-9%,-6%,-15%
Cc1cccc(N(C)S(=O)(=O)c2c(C(=O)N3CCCCCC3)c(C)n(C)c2C)c1,.,0%,.,21µM*,.,16µM*
CCn1ccc(C(=O)N2CC[C@@H]3COCCN(Cc4ccncc4)[C@@H]3C2)n1,.,16%,.,.,.,.
Cc1ccc(-c2noc(CN3CCCc4c(C(=O)NC(C)C)cccc43)n2)cc1,.,-19%,.,.,.,.
CCOC(=O)/C(C#N)=C/C=C1\C=Cc2ccccc2N1CC,6%,-2%,?,23µM*,0%,21µM*
O=C(c1ccccc1NS(=O)(=O)c1ccc([N+](=O)[O-])cc1[N+](=O)[O-])N1O[C@@H]2C=C[C@H]1C2,-2%,-16%,-72*,9.2µM*,-2%,9.2µM*
CCN(C(=O)C(=O)Nc1ccc2nc3n(c(=O)c2c1)CCCCC3)c1ccccc1F,.,-7%,.,.,.,.
O=C(NCCc1ccc(Cl)cc1)C1COc2ccccc2C1 (configuration not stated),.,-8%,.,-24%,.,-11%
CC(=O)N1C[C@@H](C(=O)N2CCOCC2)[C@H](c2nc(C)no2)C1,.,65%,.,.,.,.

# From PubChem BioAssay
